In PubChem BioAssay (NCI):
About 83,000 compounds went through this panel and 20% of them were active in at least one assay; those are over-represented in the sample as a whole.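 Compound tested at a single concentration for 48 hours in 96-well plates; a percent growth value below 10 was scored as active.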 A number with no mark means an inactive call. Activity calls are given as the source filed them.

Tests used:
Assay in all cases: NCI-60 one-dose screen, 48 h (100 = growth as untreated, 0 = no growth, -100 = all killed)
Conditions in all cases: 10 µM unless noted
NCI-H23 lung = system: NCI-H23 lung
NCI-H226 lung = system: NCI-H226 lung
HOP-62 NSCLC = system: HOP-62 NSCLC
NCI-H460 lung = system: NCI-H460 lung
HOP-92 NSCLC = system: HOP-92 NSCLC
NCI-H522 lung = system: NCI-H522 lung
A549/ATCC NSCLC = system: A549/ATCC NSCLC
786-0 renal = system: 786-0 renal
COLO 205 colon = system: COLO 205 colon
DU-145 prostate = system: DU-145 prostate
K-562 leukemia = system: K-562 leukemia
MALME-3M melanoma = system: MALME-3M melanoma
MDA-MB-231 breast = system: MDA-MB-231 breast
SF-268 CNS = system: SF-268 CNS
SF-295 CNS = system: SF-295 CNS
SF-539 CNS = system: SF-539 CNS
UACC-257 melanoma = system: UACC-257 melanoma
M14 melanoma = system: M14 melanoma
RXF 393 renal = system: RXF 393 renal

Row | Structure (SMILES) | growth (NCI-H23 lung) [%] | growth (NCI-H226 lung) [%] | growth (HOP-62 NSCLC) | growth (NCI-H460 lung) | growth (HOP-92 NSCLC) | growth (NCI-H522 lung) | growth (A549/ATCC NSCLC) | growth (786-0 renal) [%] | growth (COLO 205 colon) | growth (DU-145 prostate) | growth (K-562 leukemia) | growth (MALME-3M melanoma) | growth (MDA-MB-231 breast) | growth (SF-268 CNS) | growth (SF-295 CNS) | growth (SF-539 CNS) | growth (UACC-257 melanoma) [%] | growth (M14 melanoma) | growth (RXF 393 renal)
1 | COc1ccc(-c2ccc(-c3ccc(-c4ccc(C(=N)N)cc4)s3)s2)cc1OC | 88.7 | 96.7 | 86% | 97.7% | 33.1% | 99.9% | 43.1% | 93 | -14.7% (active) | 36.4% | -50% (active) | 92.6% | 80.2% | 87.1% | 99.7% | 88.9% | 103 | 99% | –
2 | COc1cccc(/C=C/C(=O)Nc2cc(OC)c3c(c2)OCO3)c1 | 97.1 | 99.2 | 99.7% | 100% | 86.5% | 87.4% | – | 91.3 | 109% | 94.7% | 92.1% | 96.4% | 83.5% | 98.2% | 89.8% | 111% | 96.8 | 104% | 103%
3 | NC1=NN(O)C2=CC([N+](=O)[O-])C=CC2=N1 (configuration not stated) | 97 | 110 | 98.9% | 110% | 94.1% | 94.2% | 110% | 103 | 111% | 114% | 103% | 137% | 118% | 101% | 117% | 98.5% | 94.8 | 113% | 115%
4 | Cc1ccc(-c2nc(C#N)c(S(=O)(=O)n3nc(-c4ccccc4)cc3N)o2)cc1 | 97.4 | 78.3 | 87.6% | 109% | 89.1% | -12% (active) | 94.4% | 84 | -44.1% (active) | 105% | 13.3% | -34.9% (active) | 89% | 101% | 104% | 97% | 92.1 | 83% | 85%
5 | COc1ccc2c(c1)[nH]c(=O)c1c3cc(C)c(C)cc3cn21 | 51.4 | 37 | -27.8% (active) | -16.4% (active) | -41.7% (active) | -55.8% (active) | -4.9% (active) | 30.9 | -48% (active) | -68% (active) | 35.9% | 15.6% | -35.7% (active) | -3.98% (active) | -51.7% (active) | 8.86% (active) | 66.8 | -33.5% (active) | -48.6% (active)
6 | O=[N+]([O-])c1ccc(OCCCOc2ccccc2)cc1 | 102 | 113 | – | 108% | 121% | 86.3% | 92.4% | 98.7 | 118% | 108% | 99% | 110% | 104% | 106% | – | 110% | 100 | 114% | 116%
7 | CCCCOc1ccc(/C=C2/SC(N3CCOCC3)=NC2=O)cc1OCC | 98.6 | 92 | 104% | 99.5% | 70.7% | 75% | 96% | – | 113% | 99.4% | 86.4% | 93.1% | 83.8% | 99.2% | 100% | 86.4% | 108 | 91.8% | 94.6%
8 | CC(C)(C)c1[nH]nc2c1C(c1cc3ccccc3[nH]c1=O)Nc1cc(C(=O)Nc3ccc(Cl)cc3)ccc1N2 (configuration not stated) | 78.9 | 105 | 83.6% | 74.1% | 86.1% | 74.5% | 89.6% | 66.1 | 83.6% | 83.8% | 39.2% | 80.6% | 85.6% | 62.2% | 38.5% | 85.8% | 83.9 | 53.5% | 43.9%
9 | COc1cc(Nc2ncccc2C(=O)NCc2cn(Cc3cccc(Oc4ccccc4)c3)nn2)cc(OC)c1 | 66.2 | 91.7 | 56.6% | 20.2% | 108% | 5.73% (active) | – | 51 | 38.3% | 68.9% | – | 56.1% | 26.3% | 47.2% | 28.3% | 38.5% | 74 | 31.2% | 64.2%
10 | O=C(NCCCNc1nccc(-n2ccc3cccnc32)n1)c1c(F)cccc1F | 101 | 99.4 | – | 104% | 110% | 101% | 102% | 98 | 113% | 107% | 98.7% | 106% | 95.5% | 96.3% | 98.4% | 97.9% | 113 | 102% | 108%
